# Only some compounds are listed: those with a hit (about 1.9% of all), similar ones and a draw of the others.
# ERK EGF block – inhibitors of EGF-stimulated ERK signaling pathway; HEK293-V1b, EGF-stimulated phospho-ERK AlphaScreen; Potency, µM (doses to about 11.5 µM), for inactives: at the highest dose activity change, negative = inhibition, most hits filed as inhibitors; 0.41% of 130,000 active; AID 1454;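 also: plate controls were stimulated vehicle wells for no effect and unstimulated vehicle basal for full effect; nearly all actives have a fitted effect of over 55% in size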
#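 HEK293 cells stably expressing V1b receptor, serum-reduced (1% FBS) overnight, pretreated 30 min with compound, then stimulated 5 min with 25 nM EGF; phospho-ERK detected by AlphaScreen SureFire. AC50 from Hill fits, normalized to DMSO and EGF.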
# HTT ATP protect – Huntington cell model cytoprotection by ATP luminescence; PC12 HTT-Q103 induced, cytoprotection, ATP luminescence, 40 h; Potency, µM (top dose mostly 56.4 µM), inactives show cytoprotection (ATP increase), hits mostly activators; 0.14% of 230,000 active; also: % of control where 0% means no effect; nearly all actives have a fitted effect of over 45% in size
#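 ATP quantification (ATPlite) reports survival of PC12 cells in which tebufenozide, 100 nM final, switches on Htt exon 1 with 103 glutamines linked to GFP; compounds are titrated.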
# IMPase Li inh – cell-permeable IMPase inhibitors with lithium potentiation; 0.35% of 210,000 active; AID 1457; CHO-M1 cells, IP1 TR-FRET (IP-One), carbachol + lithium; Potency, µM (doses to about 59.4 µM), for inactives: top-dose activity, negative = IMPase inhibition, most hits filed as inhibitors;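 also: IP1 builds up when IMPase is blocked and the TR-FRET signal falls; plate controls were basal vehicle for no effect and high inhibitor control for full effect; nearly all actives have a fitted effect of over 50% in size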
#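 CHO cells stably expressing M1 receptor (2000/well) were cultured 16–30 h, then exposed to compounds with a small lithium addition for 30 min at 37C. IP1 was measured by TR-FRET competition; AC50 from Hill fits.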
# NPSR antag – neuropeptide S receptor (human) antagonism, cAMP; Q6W5P4; CHO-NPSR cells, cAMP TR-FRET, antagonist mode; Potency, µM (doses to about 38.3 µM), inactives show at the highest dose activity change, negative = inhibition, usual class: inhibitors; 1% of 220,000 active; AID 1461; also: % is scaled to controls: 0 for no effect and ±100 for the full control effect; nearly all actives have a fitted effect of over 50% in size
# Target sequence (Q6W5P4 whole entry, looked up): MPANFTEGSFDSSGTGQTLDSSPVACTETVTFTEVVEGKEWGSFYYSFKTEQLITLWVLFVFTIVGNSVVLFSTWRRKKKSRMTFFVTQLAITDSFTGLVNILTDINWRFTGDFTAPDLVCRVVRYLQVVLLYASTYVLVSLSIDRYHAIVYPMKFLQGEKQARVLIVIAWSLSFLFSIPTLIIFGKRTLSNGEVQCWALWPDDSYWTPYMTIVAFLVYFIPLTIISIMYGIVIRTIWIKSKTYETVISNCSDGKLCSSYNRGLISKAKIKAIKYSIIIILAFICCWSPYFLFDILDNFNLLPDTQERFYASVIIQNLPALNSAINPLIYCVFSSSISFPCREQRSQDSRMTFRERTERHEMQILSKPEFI
# HttQ103 aggreg – mutant huntingtin aggregation inhibition | PC12 HttQ103-GFP aggregates, Acumen cytometry, 40 h | Potency, µM (doses to about 46.1 µM), inactives show top-dose activity change, negative = inhibition, hits mostly inhibitors | 1.1% of 220,000 active | AID 1688; also: % is scaled to controls: 0 for no effect and ±100 for the full control effect; nearly all actives have a fitted effect of over 60% in size
#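 PC12/HTTQ103-GFP, ecdysone-inducible; teb 100 nM; cpd qHTS titration; GFP aggregates read on laser cytometer, Ex 488/Em 500-530 nm.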
# Starred values were filed as active, the others as inactive; ? = inconclusive; nt = no result given; [ ] = dose if it differs, or a comment. Calls follow the shape of the dose curve; as a rule, active = well fitted curve in the direction sought with a large enough effect; inconclusive = small, poorly fitted or top-dose-only effect, or another doubt; inactive = no such curve, though single readings can be large; an effect the other way counts as inactive or inconclusive. Potency is read from the fitted curve at half-maximal effect.
SMILES,ERK EGF block,HTT ATP protect,IMPase Li inh,NPSR antag,HttQ103 aggreg
CN1c2ccccc2N(C)C1(C)c1ccccc1,1%,-19%[10 µM],4%,-8%,-14%
CCOc1ccc(-n2c(-c3ccc(OC)cc3)c[n+]3c2CCCCC3)cc1,-2%,37%[1.9 µM],8%,17%,7.9µM*
NNc1ccc2c(C(F)(F)F)cc(C(F)(F)F)nc2n1,-11%,nt,-7%,-1%,20%
O=C(NC(=S)Nc1ccccc1O)c1ccc(-c2ccc(Cl)cc2)o1,nt,-61%,-6%[38.3 µM],-15%[46.1 µM],11µM*
CCCn1c(SCC(=O)c2ccc(CC)cc2)n[nH]c1=O,nt,?,7%[38.3 µM],-3%[46.1 µM],0.89µM*
COc1cc2c3nnc(-c4ccc(F)cc4)c-3cn(Cc3ccccc3F)c2cc1OC,2%,-121%,-1%,-16%,7.1µM*
COc1ccc(CNC(=O)CN(Cc2ccccc2)S(=O)(=O)c2ccc(Cl)cc2)cc1,nt,-19%,43%[38.3 µM],?,?
COc1ccc(C)cc1S(=O)(=O)N(CC(=O)NCc1ccc(Cl)cc1)Cc1ccccc1,nt,-25%[10 µM],28%[38.3 µM],?,28µM*
O=C(CSc1c2c(nc3ccccc13)CCCC2)NCc1ccco1,8%[57.5 µM],?,-7%,-25%,13µM*
CC(=O)OCOC(=O)CN(CC(=O)OCOC(C)=O)c1ccccc1OCCOc1ccccc1N(CC(=O)OCOC(C)=O)CC(=O)OCOC(C)=O,nt,nt,1%,nt,nt
O=C(CCc1ccc(S(=O)(=O)NCCc2ccccc2)cc1)N1CCN(Cc2ccc3c(c2)OCO3)CC1,nt,-1%,29%[38.3 µM],-21%[46.1 µM],4%[9.22 µM]
COc1ccc(NC2C[C@H]3CCCC(=O)N4CC[C@@H](C2)[C@@H]34)cc1 (some centres undefined),nt,14%,9%,nt,nt
COc1ccc(C2c3c(ncn(CCN4CCOCC4)c3=N)Oc3ccc4ccccc4c32)cc1OC (centres undefined),nt,-41%,-1%[38.3 µM],1µM*,13%
O=C(Cn1cnc2sc(-c3ccccc3)cc2c1=O)NCc1ccccc1,nt,-98%,-22%[38.3 µM],-6%[46.1 µM],-9%
Cc1c(CNC2CCCC2)c(C(=O)O)c(C)n1Cc1ccccc1,-1%,115%[10 µM],16%,17%,0.79µM*
Cc1ccc2c(n1)sc1c(-c3ccccc3)c(C#N)c(N)nc12,nt,-61%,nt,-20%[46.1 µM],13µM*
COc1ccc(-c2nc3cnc(N(C)C)nc3n(C3CC3)c2=O)cc1,nt,-50%,-3%,nt,nt
CC(=O)OC[C@@H]1O[C@@H](O/N=C2/C[C@@H](O)[C@@H](O)[C@@H]3[C@@H]4C(=O)N(Cc5ccc6c(c5)OCO6)C(=O)[C@H]4CC[C@H]23)[C@H](OC(C)=O)[C@H](OC(C)=O)[C@@H]1OC(C)=O,nt,-5%[10 µM],nt,nt,nt
CC1(C)CC2C1CC[C@]1(C)CCC3C(C(=O)O)CC(=O)O[C@]32C1 (some centres undefined),8%,nt,2%,nt,nt
CS(=O)(=O)c1nc(-c2cccs2)cc(C(F)(F)F)n1,nt,-99%,10%[38.3 µM],3.2µM*,7.1µM*
O=C(CNC(=O)c1ccc(F)cc1)N/N=C/c1cc(Br)ccc1OCc1ccccc1,-9%,nt,7%,-29%,?
CCCCC1=CC2=C(c3ccco3)C(=O)C(C)(OC(=O)c3ccc(OC)cc3)C(=O)C2=CN1CCOC (centres undefined),7%[57.5 µM],0%[10 µM],-19%,-20%,4%[9.22 µM]
CCCc1cc(C(=O)N2CCN(C(c3ccccc3)c3ccccc3)CC2)no1,nt,-16%[10 µM],38%[38.3 µM],?,22µM*
CN(C)c1ncc2nc(-c3ccc(F)cc3)c(=O)n(-c3ccccc3)c2n1,nt,-53%,-30%,nt,nt
O=C(CSc1ccc(Cl)cc1)N1CCC(c2nc3ccccc3s2)CC1,nt,-27%,16%[38.3 µM],-20%[46.1 µM],?
SMILES,ERK EGF block,HTT ATP protect,IMPase Li inh,NPSR antag,HttQ103 aggreg
Cc1ccccc1C(=O)N1CCN(c2ccc(NC(=O)c3ccco3)cc2Cl)CC1,nt,-25%[10 µM],29%[38.3 µM],-20%[46.1 µM],13µM*
[ClH+][Cu][ClH+].[Cu].[OH2+]c1ccc2ccccc2c1CN1CCCCC1.[OH2+]c1ccc2ccccc2c1CN1CCCCC1,nt,nt,-11%,nt,nt
COc1ccc(Cl)cc1-c1ccc(C(=O)O)o1,nt,-27%[96.6 µM],2%,nt,nt
CCc1nnc(NC(=O)CSc2nc(-c3ccccc3)cc(-c3ccc(OC)cc3)c2C#N)s1,-14%,22%[10 µM],-24%,7.9µM*,3%
COC(=O)CCC(=O)OC1(C)C(=O)C=C2C=C(C3CC3)N(c3ccc(OC)cc3)C=C2C1=O (centres undefined),nt,24%[10 µM],4%,nt,nt
c1ccc(CNc2ncnc3ccccc23)cc1,nt,4%[10 µM],17%[38.3 µM],3%[46.1 µM],4.5µM*
C=CCOC(=O)[C@H](O)[C@@H](O)C(=O)OCC=C,-13%,?,5%,nt,nt
COc1cc(S(=O)(=O)n2cnc(C)c2)ccc1Br,15%,10%[10 µM],11%,5%,7%[9.22 µM]
CC(=O)c1c(C)[nH]c(C(=O)OCCCCN2C(=O)c3ccccc3C2=O)c1C,nt,-36%,23%[38.3 µM],-11%[46.1 µM],2.8µM*
Cc1ccc(CO/N=C\Cc2snc(Sc3ncc(C(F)(F)F)cc3Cl)c2C#N)cc1,nt,-5%,-10%[38.3 µM],10µM*,2%
CC(C)(COP(=O)(O)OP(=O)(O)OC[C@H]1O[C@@H](n2cnc3c(N)ncnc32)[C@H](O)[C@@H]1OP(=O)(O)O)C(O)C(=O)NCCC(=O)NCCS (some centres undefined),nt,11%,nt,nt,-2%
O=C1C(Cl)=C(N2CCCCC2)C(=O)C(Cl)=C1c1cnc(N2CCCCC2)s1,2%,6%[10 µM],3%,6.3µM*,24%
Cc1ccccc1Nc1nnc(SCc2cc([N+](=O)[O-])cc3c2OCOC3)s1,nt,-28%,52%[38.3 µM],-29%[46.1 µM],18µM*
O=C(Nc1nnc(C2CC2)s1)c1cc2c(s1)CCCCCC2,nt,-22%,10µM*,?,0%
CC(=O)NC(=S)Nc1ccccc1N1CCN(C(=O)c2ccccc2)CC1,32µM*,-34%,2%,-28%,5%
O=C(OC(c1ccccc1)c1nccc2ccccc12)c1cc([N+](=O)[O-])cc([N+](=O)[O-])c1 (centres undefined),16µM*,0%[10 µM],8%,-20%[46.1 µM],29%
COC(=O)NC(/C(C(=O)OC)=C(\C)NCc1ccccc1)c1cccc(C)c1 (centres undefined),nt,-7%[10 µM],nt,nt,nt
CCCCS(=O)(=O)N1CCc2nc(-c3ccccc3)c3c(c2C1)CO[C@@H](C)C3,nt,-7%[10 µM],7%,nt,nt
O=C(Oc1c(CN2CCOCC2)cc(Cl)c2cccnc12)c1ccccc1,2%,-146%,1%,-34%,?
CS(=O)(=O)c1ccc(SCC(=O)NC2CCS(=O)(=O)C2)c([N+](=O)[O-])c1 (centres undefined),-8%,-32%,-5%,18%,8%
Cc1ccc2cc(CCNC(=O)c3cc4ccccc4o3)c(=O)[nH]c2c1C,32µM*,-27%,16%,-12%,?
Clc1ccc(-n2ncc3c(N4CCCCCC4)ncnc32)cc1,nt,-23%[10 µM],39%[38.3 µM],-22%[46.1 µM],-23%
O=C(c1ccc(S(=O)(=O)N2CCCC2)cc1)N1CCC(CN2C(=O)c3cccc4cccc(c34)C2=O)CC1,2%[57.5 µM],-26%[10 µM],nt,10µM*,-9%[9.22 µM]
CS(=O)(=O)c1ccc2nc(NC(=O)Cc3ccccc3)sc2c1,-16%[57.5 µM],-1%,6%,23%,4%[9.22 µM]
CCCCNS(=O)(=O)c1ccc(S(=O)(=O)NCc2ccncc2)cc1,4%,nt,11%,-4%[46.1 µM],7.9µM*
SMILES,ERK EGF block,HTT ATP protect,IMPase Li inh,NPSR antag,HttQ103 aggreg
Nn1cc(Br)c(=O)[nH]c1=O,nt,-23%,-2%,nt,nt
C=C[C@@](C)(O)CC[C@H]1[C@]2(C)CCCC(C)(C)[C@H]2CC[C@]1(C)O,nt,5%,nt,nt,nt
COCCOC(=O)c1sc2nc[nH]c(=O)c2c1C,-10%,-19%,-5%,20%,?
O=[N+]([O-])c1ccc(O)c2ncccc12,nt,-289%,4%,-31%,3.5µM*
Oc1ccc2ccccc2c1N=Nc1ccccc1F,14µM*,4%[10 µM],nt,5%,4%[9.22 µM]
O=C(/C=C/c1ccccc1)NCCO,nt,?,nt,nt,-7%
